# Compound activity deposited in PubChem by National Center for Advancing Translational Sciences (NCATS).
# The sample as a whole holds a higher share of hits than the screen did.
# HT1080 IDH1KD tx = HT-1080 IDH1 knockdown cell toxicity (counter line) | AID 686971 | 360,000 tested, 2% active | HT-1080 IDH1 knockdown viability, ATP luminescence, 48 h | Potency, µM (series often up to 46.1 µM), for inactives: at the top dose activity, negative = toxicity, hits mostly cytotoxic;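 further: potency means the concentration at half of the fitted maximal effect; 0% = DMSO wells and -100% = cell-free medium wells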
#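 IDH1KD HT-1080 cells, 750/well, RPMI + 5% FBS; compound pinned after 2 h settling; 48 h, 37 °C; CellTiter-Glo luminescence; % activity normalised to DMSO and no-cell wells; curves fitted, classed by r2 and efficacy.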
# 12-LOX inh = inhibitors of human 12S-lipoxygenase ALOX12 | P18054 | 580,000 tested, 1.1% active | Potency, µM (top dose mostly 108 µM), without a hit: at the highest dose activity change, negative = inhibition, hits mostly inhibitors | purified 12hLO, xylenol orange hydroperoxide absorbance; further: potency means the concentration at half of the fitted maximal effect
# Target sequence (P18054 whole entry, looked up): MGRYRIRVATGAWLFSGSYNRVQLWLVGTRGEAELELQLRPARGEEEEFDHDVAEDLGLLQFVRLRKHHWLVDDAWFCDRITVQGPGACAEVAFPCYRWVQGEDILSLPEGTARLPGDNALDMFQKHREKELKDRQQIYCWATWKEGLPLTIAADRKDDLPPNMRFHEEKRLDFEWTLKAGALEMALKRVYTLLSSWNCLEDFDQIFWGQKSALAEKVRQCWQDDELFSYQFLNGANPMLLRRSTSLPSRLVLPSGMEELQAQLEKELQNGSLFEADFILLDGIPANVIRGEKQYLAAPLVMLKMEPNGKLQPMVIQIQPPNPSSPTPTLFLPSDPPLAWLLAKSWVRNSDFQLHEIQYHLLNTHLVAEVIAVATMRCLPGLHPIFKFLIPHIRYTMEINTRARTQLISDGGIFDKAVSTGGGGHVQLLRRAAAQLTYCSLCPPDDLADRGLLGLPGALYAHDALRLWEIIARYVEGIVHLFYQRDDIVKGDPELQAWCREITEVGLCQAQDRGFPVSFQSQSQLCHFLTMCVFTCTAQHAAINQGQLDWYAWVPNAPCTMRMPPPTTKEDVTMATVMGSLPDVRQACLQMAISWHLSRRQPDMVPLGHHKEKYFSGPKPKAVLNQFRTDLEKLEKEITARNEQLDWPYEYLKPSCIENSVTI
#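 Purified human 12hLO at 150 nM in 25 mM Hepes, 0.01% Triton X-100, pH 7.0, preincubated 15 min at room temperature with compound. Reaction started with 40 uM arachidonic acid, 30 min at room temperature. Hydroperoxide measured by Fe-xylenol orange, 573/405 nm absorbance ratio.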
# TDP1 cell CPT = growth inhibition of DT40 Tdp1-/-;hTDP1 cells with camptothecin (screen for TDP1 inhibitors) | chicken DT40 Tdp1-/-;hTDP1 cells + 20 nM CPT, ATP luminescence, 48 h | Potency, µM (titrated, usually from 46.2 µM), without a hit: at the highest dose activity change, negative = growth inhibition, most hits filed as inhibitors | 420,000 tested, 12% active | AID 686979; further: potency means the concentration at half of the fitted maximal effect; nearly all actives have a fitted effect of over 55% in size
#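 Chicken DT40 Tdp1-/- cells stably complemented with human TDP1 were seeded at 400 cells/well in medium containing 20 nM camptothecin, exposed to pin-transferred compounds, and grown at 37 °C for at least 48 hr. Viability was read as ATP luminescence.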
# IL1B secr inh = blocks inflammasome-driven IL-1 beta release; 360,000 tested, 4.7% active; THP-1 LPS/ATP IL-1B secretion, AlphaLISA, 16 h; active compounds read low; activity change, % at 57.5 µM; in the data active means activity change below about -50%; inconclusive means mostly about -30% to -49%
#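 THP-1 cells pretreated 1 hr with compounds (up to 57.5 uM final), then stimulated with LPS (250 ng/mL final) plus ATP (1.25 mM final); secreted IL-1B measured by AlphaLISA after 16 hr, decreased signal indicating inhibition.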
# TDP1 cell noCPT = qHTS for Inhibitors of human tyrosyl-DNA phosphodiesterase 1 (TDP1): qHTS in cells in absence of CPT; DT40 Tdp1-/- hTDP1 cells, no CPT, ATP luminescence, 48 h; Potency, µM (top dose mostly 46.2 µM), for the others: at the top dose activity change, negative = growth inhibition, actives largely listed as inhibitors; 420,000 tested, 15% active; AID 686978, 2013; further: potency means the concentration at half of the fitted maximal effect; nearly all actives have a fitted effect of over 55% in size
#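 A cellular qHTS used chicken DT40 cells lacking endogenous Tdp1 but carrying stably transfected human TDP1. Compounds were applied without camptothecin, and cell growth kinetics were judged by ATP-dependent luminescence after ≥48 hr.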
# HT1080-NT tox = kills 2HG-producing HT-1080-NT fibrosarcoma cells | HT-1080-NT fibrosarcoma viability, CellTiter-Glo ATP luminescence, 48 h | Potency, µM (series often up to 46.1 µM), for inactives: at the top dose activity, negative = less viability, actives largely listed as cytotoxic | 360,000 tested, 1.6% active | AID 686970;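 further: NT is the 2HG producing partner of a matched IDH1 knockdown line; potency means the concentration at half of the fitted maximal effect; 0% = DMSO-treated cells and -100% = media-only wells without cells; nearly all actives have a fitted effect of over 55% in size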
#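 HT-1080-NT fibrosarcoma cells (2HG-overproducing), 750 cells/well in RPMI with 5% FBS, dosed after 2 h and incubated 48 h at 37C. CellTiter-Glo luminescence normalized to DMSO and no-cell wells; concentration-response curves fitted and classed.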
# Numbers without * were called inactive; ? = inconclusive; / = no result given; [ ] = remark or other dose. Unless noted, the call rests on the fitted dose curve; in most records, active means well fitted curve in the direction sought with a large enough effect; inconclusive means small, poorly fitted or top-dose-only effect, or another doubt; inactive means no such curve, though single readings can be large; an effect the other way counts as inactive or inconclusive. Unless noted, on the % scale 0 is the no-effect control and ±100 the full control effect.
SMILES,HT1080 IDH1KD tx,12-LOX inh,TDP1 cell CPT,IL1B secr inh,TDP1 cell noCPT,HT1080-NT tox
COc1ccc(CN2CC(CNC(=O)Cc3ccccc3)C3(C2)CN(c2ccccc2)C3)cc1O (configuration not stated),/,-4.7%,/,/,/,/
CC(C)(C)C1CCc2c(sc(NC(=O)CCC(=O)O)c2C(=O)Nc2ccccc2C(F)(F)F)C1 (configuration not stated),/,-1.0%,16.4µM*,/,20.6µM*,/
CC(=O)NCCc1ccccc1C,/,6.6%,/,/,/,/
Cc1[nH]n(-c2ccccc2)c(=O)c1/C=C1\C=NN=C1c1ccccc1,11.4%,384.1%,19.1%,/,-3.3%,-3.5%
CC(=O)c1c(C)[nH]c(C(=O)Nc2cccc(C(F)(F)F)c2)c1C,?,-9.0%,?,-73.4*,20.6µM*,?
COc1ccc(CC(N)c2csc(NC(=O)c3cc(C(C)(C)C)oc3C)n2)cc1 (configuration not stated),20.6µM*,?,23.1µM*,-56.7*,?,20.6µM*
COc1cccc(C(C)(O)c2nc(-c3ccc4c(c3)OCO4)cs2)c1 (configuration not stated),-27.6%,?,14.6µM*,0.0,20.6µM*,-9.5%
CCc1ccccc1NS(=O)(=O)c1ccc2[nH]cc(C(=O)NC3CCCC3)c(=O)c2c1,18.4µM*,?,?,-29.9,?,?
Cc1cccc(C2(c3cccc(C)c3)CC2C(=O)Nc2ccc([N+](=O)[O-])cc2O)c1 (configuration not stated),?,?,8.2µM*,-97.9*,5.17µM*,?
COc1ccc(CCNC(=O)c2ccc3c(c2)c(C)c(C)n3Cc2ccccc2)c(OC)c1OC,/,-28.8%,23.1µM*,/,?,/
Brc1ccccc1Cn1c(-c2cscn2)nc2ccccc21,?,25.9%,23.1µM*,-6.5,?,-1.9%
COc1ccc(N(C)C(=O)c2cc3c(Cl)nc4ccccc4c3s2)cc1,-4.4%,-16.2%,?,-67.7*,20.6µM*,-20.6%
CCCN(CCC)Cc1csc2c1CCCC2,/,-26.8%,/,/,/,/
Cn1c(CSCc2ccc(Cl)c(Cl)c2)nnc1SCC(=O)Nc1nccs1,-19.3%,37.8%[57.4 µM],25.9µM*,-9.1,18.4µM*,-8.6%
O=C(CC1CCOC2(CCN(S(=O)(=O)c3ccccc3)CC2)C1)N1CCCC1 (configuration not stated),/,62.0%,/,/,/,/
COC(=O)c1ccccc1NC(=O)C(C)Oc1ccccc1 (configuration not stated),-23.0%,-2.9%,7.31µM*,15.5,5.8µM*,-4.2%
CCCc1nc2ccccc2c(=O)n1CC(=O)c1ccccc1,-13.6%,-0.3%,?,-9.5,-26.4%,3.9%
COC(=O)C1(C(=O)OC)C[C@H](/C=C/c2ccccc2)N(Cc2ccccc2OC)[C@@H]1c1cccc(Br)c1,-12.0%,8.2%,?,2.5,?,-8.2%
COC(CN(C(=O)CCl)C(C(=O)NC1CCCCC1)c1ccc(Cl)cc1)OC (configuration not stated),-18.6%,-26.2%,5.17µM*,?,3.26µM*,-11.3%
CSc1ccc(/C=C/C(=O)c2ccc(NC(=O)c3cccc(C)c3)cc2)cc1,/,16.8%,/,/,/,/
CCN1C(=O)/C(=C\C(=O)c2cccs2)c2cc(Br)ccc21,-7.6%,?,13µM*,-7.2,14.6µM*,-18.7%
Cc1noc([C@@H]2CN(C(=O)c3n[nH]c4ccccc34)C[C@H]2C(N)=O)n1,/,33.4%,/,/,/,/
CCCCOC(=O)c1ccc(Nc2nc3ccc(C)cc3n3cnnc23)cc1,/,-7.2%,-1.1%,/,-22.0%,/
CN1CCN(c2ccccc2NC(=O)Cc2ccc(Cl)cc2)CC1,-20.0%,22.8%,-17.8%,-28.5,-18.3%,-17.8%
COc1ccc(NC(=O)Nc2nnc(C(C)C)s2)cc1,-12.0%,13.8%,-19.9%,-20.5,?,-2.8%
